Measured values published in PubChem BioAssay AID1159580 (chemical genetic matrix, 2015).
Several values for one entry are separate records, joined by “and”; a condition that tells them apart may be missing. Identical values can stand only once. Among all 5,500 compounds or so, about 2,000 (36%) were called active. Inconclusive results (about 18%) are left out. No stated cut-off is given here; in the data, active means normalized growth mostly below about 0.91 (no sharp cut-off); inconclusive means no clear call, values can overlap the other calls; inactive means mostly above about 0.92. The list shows a part of the results.

Assay: chemical genetic growth profiling, strain panel (AID 1159580);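 further: tested at 20 µM; growth read once vehicle control cultures reached saturation at 30 °C; 1 = growth at the plate median or of vehicle wells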
Conditions: S. cerevisiae deletion strains, growth OD

Measured: normalized growth

C=C1C[C@]23C[C@@]1(O)CC[C@H]2[C@@]12C=C[C@H](O)[C@@](C)(C(=O)O1)[C@H]2[C@@H]3C(=O)O
inactive: locus YAL013W, strain DEP1, stronger effect = lower value 0.998 | locus YAL021C, strain ccr4, stronger effect = lower value 0.976 | locus YAL026C, strain drs2, stronger effect = lower value 1.04 | locus YAL030W, strain snc1, stronger effect = lower value 1.03 | locus YBL061C, strain skt5, stronger effect = lower value 1.02 | locus YBR009C, strain hhf1, stronger effect = lower value 1.02 | locus YBR021W, strain FUR4, stronger effect = lower value 1.01 | locus YBR023C, strain chs3, stronger effect = lower value 1.02 | locus YBR171W, strain sec66, stronger effect = lower value 1.03 | locus YBR229C, strain ROT2, stronger effect = lower value 0.956 | locus YBR231C, strain swc5, stronger effect = lower value 1.03 | locus YBR279W, strain paf1, stronger effect = lower value 1.02 | locus YCL011C, strain gbp2, stronger effect = lower value 1.03 | locus YCL016C, strain dcc1, stronger effect = lower value 0.997 | locus YCL029C, strain bik1, stronger effect = lower value 0.984 | locus YCL069W, strain vba3, stronger effect = lower value 1.03 | locus YCR088W, strain abp1, stronger effect = lower value 1.02 | locus YDL005C, strain med2, stronger effect = lower value 1.03 | locus YDL035C, strain GPR1, stronger effect = lower value 0.982 | locus YDL040C, strain nat1, stronger effect = lower value 1.03 | locus YDL074C, strain BRE1, stronger effect = lower value 1.02 | locus YDL101C, strain DUN1, stronger effect = lower value 0.999 | locus YDL134C, strain PPH21, stronger effect = lower value 1.03 | locus YDL185W, strain tfp1, stronger effect = lower value 0.978 | locus YDL192W, strain arf1, stronger effect = lower value 0.986 | locus YDR001C, strain nth1, stronger effect = lower value 1.03 | locus YDR069C, strain doa4, stronger effect = lower value 1.03 | locus YDR101C, strain arx1, stronger effect = lower value 0.967 | locus YDR137W, strain rgp1, stronger effect = lower value 1.03 | locus YDR150W, strain NUM1, stronger effect = lower value 0.996 | locus YDR159W, strain sac3, stronger effect = lower value 1.04 | locus YDR162C, strain NBP2, stronger effect = lower value 0.976 | locus YDR195W, strain ref2 1 | locus YDR297W, strain sur2, stronger effect = lower value 1.02 | locus YDR318W, strain mcm21, stronger effect = lower value 0.984 | locus YDR334W, strain swr1, stronger effect = lower value 1.02 | locus YDR335W, strain msn5, stronger effect = lower value 1.02 | locus YDR388W, stronger effect = lower value 0.998 | locus YDR392W, strain spt3, stronger effect = lower value 0.885 | locus YDR502C, strain sam2, stronger effect = lower value 1.03 | locus YEL003W, strain gim4, stronger effect = lower value 1.02 | locus YEL037C, strain rad23, stronger effect = lower value 1.02 | locus YEL061C, strain CIN8 (second series), stronger effect = lower value 1.02 | locus YEL061C, strain CIN8, stronger effect = lower value 1 | locus YER015W, strain faa2, stronger effect = lower value 1.02 | locus YER016W, strain bim1, stronger effect = lower value 1.03 | locus YER110C, stronger effect = lower value 0.98 | locus YER111C, strain swi4, stronger effect = lower value 1 | locus YER155C, strain BEM2 (second series), stronger effect = lower value 1 | locus YER155C, strain BEM2, stronger effect = lower value 0.991 | locus YER167W, strain BCK2, stronger effect = lower value 0.989 | locus YFR010W, strain ubp6, stronger effect = lower value 1.03 | locus YGL078C, strain dbp3, stronger effect = lower value 1.02 | locus YGL086W, strain mad1, stronger effect = lower value 1.01 | locus YGL167C, strain pmr1, stronger effect = lower value 1.03 | locus YGL173C, strain kem1, stronger effect = lower value 1.05 | locus YGL227W, strain vid30, stronger effect = lower value 1.02 | locus YGL240W, strain doc1, stronger effect = lower value 1.02 | locus YGL248W, strain PDE1, stronger effect = lower value 1.01 | locus YGL253W, strain hxk2, stronger effect = lower value 1.05 | locus YGR135W, strain pre9, stronger effect = lower value 1.07 | locus YGR252W, strain gcn5, stronger effect = lower value 1.05 | locus YHR013C, strain ard1, stronger effect = lower value 1.02 | locus YHR027C, strain rpn1, stronger effect = lower value 1.03 | locus YHR030C, strain SLT2, stronger effect = lower value 0.996 and 1 | locus YHR079C, strain IRE1 (second series), stronger effect = lower value 0.998 | locus YHR079C, strain IRE1, stronger effect = lower value 0.998 | locus YHR094C, strain hxt1, stronger effect = lower value 0.991 | locus YHR129C, strain ARP1, stronger effect = lower value 0.998 | locus YHR142W, strain chs7, stronger effect = lower value 1.04 | locus YHR200W, strain rpn10, stronger effect = lower value 1.01 | locus YIL066C, strain RNR3, stronger effect = lower value 0.98 | locus YIL073C, strain SPO22, stronger effect = lower value 1.07 | locus YIL125W, strain kgd1, stronger effect = lower value 1 | locus YIR030C, strain dcg1, stronger effect = lower value 0.994 | locus YJL092W, strain hpr5, stronger effect = lower value 1.02 | locus YJL095W, strain BCK1 (second series), stronger effect = lower value 1.02 | locus YJL095W, strain BCK1, stronger effect = lower value 1.06 and 1.01 | locus YJL115W, strain asf1, stronger effect = lower value 1.02 | locus YJL129C, strain trk1, stronger effect = lower value 1.04 | locus YJL134W, strain LCB3, stronger effect = lower value 0.99 | locus YJL154C, strain vps35, stronger effect = lower value 1.03 | locus YJL164C, strain tpk1, stronger effect = lower value 1.01 | locus YJL166W, strain qcr8, stronger effect = lower value 1.03 | locus YJL168C, strain set2, stronger effect = lower value 1.01 | locus YJL187C, strain SWE1 (second series), stronger effect = lower value 1.01 | locus YJL187C, strain SWE1, stronger effect = lower value 1.03 | locus YJR043C, strain POL32, stronger effect = lower value 0.96 | locus YJR066W, strain TOR1, stronger effect = lower value 0.962 | locus YKL009W, strain mrt4, stronger effect = lower value 1.03 | locus YKL068W, stronger effect = lower value 1 | locus YKL085W, strain MDH1 (second series), stronger effect = lower value 0.99 | locus YKL085W, strain MDH1, stronger effect = lower value 0.99 | locus YKL160W, strain elf1, stronger effect = lower value 0.998 | locus YKR001C, strain vps1, stronger effect = lower value 1.01 | locus YKR026C, strain gcn3, stronger effect = lower value 1.02 | locus YKR091W, strain srl3, stronger effect = lower value 1.03 | locus YLL001W, strain dnm1, stronger effect = lower value 0.986 | locus YLL026W, stronger effect = lower value 1.02 | locus YLL041C, strain sdh2, stronger effect = lower value 1.02 | locus YLR027C, strain aat2, stronger effect = lower value 1.03 | locus YLR039C, strain RIC1, stronger effect = lower value 0.989 | locus YLR058C, strain SHM2, stronger effect = lower value 0.98 | locus YLR102C, strain apc9, stronger effect = lower value 0.995 | locus YLR113W, strain HOG1, stronger effect = lower value 0.998 | locus YLR221C, strain rsa3, stronger effect = lower value 1.04 | locus YLR258W, strain gsy2, stronger effect = lower value 1.02 | locus YLR262C, strain YPT6 (second series), stronger effect = lower value 1.03 | locus YLR268W, strain sec22, stronger effect = lower value 0.97 | locus YLR320W, strain mms22, stronger effect = lower value 1.05 | locus YLR342W, strain FKS1, stronger effect = lower value 1.03 | locus YLR357W, strain rsc2, stronger effect = lower value 0.994 | locus YLR370C, strain arc18, stronger effect = lower value 1.02 | locus YLR371W, strain rom2, stronger effect = lower value 0.992 | locus YLR384C, strain iki3, stronger effect = lower value 1.04 | locus YLR418C, strain cdc73, stronger effect = lower value 1.09 | locus YML016C, strain PPZ1, stronger effect = lower value 0.984 | locus YML032C, strain rad52, stronger effect = lower value 0.984 | locus YML120C, strain ndi1, stronger effect = lower value 1.01 | locus YML124C, strain tub3, stronger effect = lower value 0.984 | locus YMR058W, strain fet3, stronger effect = lower value 1.03 | locus YMR078C, strain ctf18, stronger effect = lower value 0.999 | locus YMR125W, strain sto1, stronger effect = lower value 1.01 | locus YMR129W, stronger effect = lower value 1.02 | locus YMR205C, strain PFK2, stronger effect = lower value 1.02 | locus YMR223W, strain ubp8, stronger effect = lower value 1.01 | locus YMR231W, strain pep5, stronger effect = lower value 1.01 | locus YMR263W, strain SAP30, stronger effect = lower value 0.994 | locus YMR307W, strain GAS1, stronger effect = lower value 0.969 | locus YNL067W, strain RPL9B, stronger effect = lower value 1 | locus YNL071W, strain lat1, stronger effect = lower value 1.02 | locus YNL128W, strain TEP1, stronger effect = lower value 0.976 | locus YNL153C, strain GIM3, stronger effect = lower value 1.02 | locus YNL183C, strain NPR1, stronger effect = lower value 0.958 | locus YNL209W, strain ssb2, stronger effect = lower value 1.03 | locus YNL233W, strain BNI4, stronger effect = lower value 1.04 | locus YNL248C, strain rpa49, stronger effect = lower value 1.05 | locus YNL250W, strain rad50, stronger effect = lower value 0.998 | locus YNL271C, strain bni1, stronger effect = lower value 0.982 | locus YNL298W, strain CLA4, stronger effect = lower value 0.987 | locus YNL307C, strain MCK1, stronger effect = lower value 1.01 | locus YNL322C, strain KRE1 (second series), stronger effect = lower value 1 | locus YNR049C, strain mso1, stronger effect = lower value 1.02 | locus YNR052C, strain pop2, stronger effect = lower value 1.03 | locus YOL006C, strain TOP1, stronger effect = lower value 0.967 | locus YOL012C, strain htz1 1.07 | locus YOL147C, strain pex11, stronger effect = lower value 0.99 | locus YOR001W, strain rrp6, stronger effect = lower value 1.04 | locus YOR061W, strain CKA2, stronger effect = lower value 0.962 | locus YOR069W, strain VPS5, stronger effect = lower value 0.996 | locus YOR070C, strain gyp1, stronger effect = lower value 1.01 | locus YOR080W, strain dia2, stronger effect = lower value 1 | locus YOR083W, strain WHI5, stronger effect = lower value 0.997 | locus YOR106W, strain vam3, stronger effect = lower value 0.982 | locus YOR136W, strain idh2, stronger effect = lower value 0.989 | locus YOR144C, strain elg1, stronger effect = lower value 0.991 | locus YOR184W, strain ser1, stronger effect = lower value 0.954 | locus YOR231W, strain MKK1, stronger effect = lower value 0.98 | locus YOR265W, strain rbl2, stronger effect = lower value 1.02 | locus YOR270C, strain vph1, stronger effect = lower value 1.11 | locus YOR290C, strain snf2, stronger effect = lower value 0.985 | locus YOR316C, strain cot1, stronger effect = lower value 0.984 | locus YPL051W, strain arl3, stronger effect = lower value 0.992 | locus YPL078C, strain atp4, stronger effect = lower value 0.995 | locus YPL106C, strain sse1, stronger effect = lower value 0.993 | locus YPL240C, strain hsp82, stronger effect = lower value 1.01 | locus YPL241C, strain CIN2, stronger effect = lower value 0.997 | locus YPL256C, strain CLN2, stronger effect = lower value 0.992 | locus YPR119W, strain clb2, stronger effect = lower value 1.01 | locus YPR141C, strain kar3, stronger effect = lower value 0.981 | locus YPR163C, strain tif3, stronger effect = lower value 0.989 | locus YPR167C, strain met16, stronger effect = lower value 1.01 | strain wtn01, stronger effect = lower value 0.974
